PubChem BioAssay AID652053 (Broad Institute, 2013)
Hit rate of the full screen: of about 1,300 compounds, about 930 (72%) were called active.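 The calls were made as follows: active = fitted curve reaches 40% activation signal increase at or below the top valid tested concentration in every replicate test; inconclusive = replicate tests disagree in their calls; inactive = all replicate tests inactive, including effects opposite the expected signal rise.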 The set was probably picked from earlier hits. Only a sample is shown. Entries with a potency or affinity are not part of this list.

Assay: miR-122 inhibitors in Huh7 reporter cells, dose response, cell-based, Huh7 psiCHECK-miR122, Renilla luciferase, cherry-pick (AID 652053)
Settings: 48 h; series mostly up to 35 µM; activation (miR-122 inhibition): at the top concentration

Activation (miR-122 inhibition), inactive:
O=C1CCCS(=O)(=O)c2ccccc21 -3.21%
Cc1ccc2nc(C)c(C)nc2c1N -8.43%
CNC(=O)[C@@]1(C)C=C[C@@H](Cc2ccccc2)N1C(=O)OC -0.509%
O=C(Cc1cccs1)Nc1ccc(S(=O)(=O)N2CCCCC2)cc1 24.5%
Cc1ccc(S(=O)(=O)Nc2ccc3c(c2)CC(=O)N([C@@H](C)CO)C[C@H](C)[C@@H](CN(C)Cc2ccc(C(=O)Nc4ccccc4N)cc2)O3)cc1 -2.8% [at 28.5 µM]
Cc1ccc(S(=O)(=O)Nc2ccc3c(c2)CC(=O)N([C@H](C)CO)C[C@H](C)[C@@H](CN(C)Cc2ccc(C(=O)Nc4ccccc4N)cc2)O3)cc1 19.4%
Cc1ccc(S(=O)(=O)Nc2ccc3c(c2)CC(=O)N([C@@H](C)CO)C[C@@H](C)[C@@H](CN(C)Cc2ccc(C(=O)Nc4ccccc4N)cc2)O3)cc1 -11% [at 26 µM]
Cc1ccc(S(=O)(=O)Nc2ccc3c(c2)CC(=O)N([C@H](C)CO)C[C@@H](C)[C@@H](CN(C)Cc2ccc(C(=O)Nc4ccccc4N)cc2)O3)cc1 0.058%
CCC(C)(C)n1nnnc1C(c1ccc(C)cc1)N1CCC(C)CC1 (stereo not given) 43.4%
C[C@H](CO)N1C[C@H](C)[C@H](CN(C)C(=O)Nc2cccc3ccccc23)Oc2ccc(NC(=O)Nc3cccc4ccccc34)cc2CC1=O 1.72% [at 30 µM]
C[C@@H]1CN([C@@H](C)CO)C(=O)Cc2cc(NC(=O)Nc3ccc(C(F)(F)F)cc3)ccc2O[C@H]1CN(C)C(=O)Nc1cccc2ccccc12 5.54%
C[C@H](CO)N1C[C@H](C)[C@H](CN(C)C(=O)Nc2cccc3ccccc23)Oc2ccc(NC(=O)Nc3ccc(C(F)(F)F)cc3)cc2CC1=O 14.9%
C[C@@H]1CN([C@H](C)CO)C(=O)Cc2cc(NC(=O)Nc3cccc4ccccc34)ccc2O[C@H]1CN(C)C(=O)Nc1cccc2ccccc12 11.5%
C[C@H]1CN([C@@H](C)CO)C(=O)Cc2cc(NC(=O)Nc3ccc(C(F)(F)F)cc3)ccc2O[C@@H]1CN(C)C(=O)Nc1cccc2ccccc12 -2.04% [at 30 µM]
CN(C)S(=O)(=O)c1ccc2c(c1)nc(CCC(=O)NCC1CCCCC1)n2C 6.44%
O=C(COc1ccc2c(c1)C(=O)CC1(CCCCC1)O2)NCc1ccccc1 26.7%
CC1(C)N([O-])C(c2cccs2)=C[N+]1=O 16.7%
C[C@H]1CN([C@@H](C)CO)C(=O)Cc2cc(NC(=O)Nc3cccc4ccccc34)ccc2O[C@H]1CN(C)C(=O)NC1CCCCC1 -9.8%
C[C@@H]1CN([C@H](C)CO)S(=O)(=O)c2ccc(-c3ccccc3)cc2O[C@H]1CN(C)C(=O)C1CCCCC1 29.4%
C[C@@H]1CN([C@H](C)CO)S(=O)(=O)c2ccc(C3=CCCCC3)cc2O[C@@H]1CN(C)Cc1ccccc1 29.9%
COC(=O)C[C@H]1CC[C@@H]2[C@H](COc3ccc(NS(=O)(=O)c4ccc(C)cc4)cc3C(=O)N2C)O1 24.3%
O=C(c1ccccc1F)N1C[C@H]2[C@@H](c3ccccc31)[C@H](CO)N2C(=O)c1cccnc1 -6.1%
O=C(c1ccccc1F)N1C[C@@H]2[C@H](c3ccccc31)[C@@H](CO)N2C(=O)c1ccc(F)cc1 23.6%
O=C(c1ccccc1F)N1C[C@H]2[C@@H](c3ccccc31)[C@H](CO)N2C(=O)c1ccc(F)cc1 31.8%
COc1ccc(N2C(=O)c3cccc4c(N(C)CCO)ccc(c34)C2=O)cc1 4.97%
O=C(C[C@H]1CC[C@H]2[C@@H](COC[C@H](O)CN2C(=O)Nc2cccc(F)c2)O1)NCc1ccccc1F -10.4%
C[C@H](CO)N1C[C@H](C)[C@@H](CN(C)Cc2ccc(C(=O)O)cc2)Oc2c(NC(=O)C3CCOCC3)cccc2C1=O -4.85%
C[C@H](CO)N1C[C@H](C)[C@@H](CN(C)C(=O)Nc2cccc3ccccc23)Oc2c(NC(=O)C3CCOCC3)cccc2C1=O 14.9%
COC(=O)c1ccc(Cl)c(NC(C)=O)c1 -5.94%
COc1ccccc1CNC(=O)C[C@@H]1CC[C@@H]2[C@@H](COc3ccc(NC(C)=O)cc3C(=O)N2C)O1 4.88%
Cc1ccc(NC(=O)[C@@H]2CCCN2S(=O)(=O)c2ccccc2F)cc1S(=O)(=O)N1CCOCC1 32.9%
C[C@@H]1CN([C@H](C)CO)C(=O)Cc2cc(NC(=O)Nc3cccc4ccccc34)ccc2O[C@H]1CN(C)C(=O)NC1CCCCC1 -9.06%
Cc1cccc(OCCCC(=O)Nc2ccc(Cl)c(S(=O)(=O)N3CCOCC3)c2)c1 26.7%
COC(=O)c1cc(Br)ccc1NC(=O)Nc1ccccc1 -7.49%
COc1ccc2c(c1)C(C)=CC(C)(C)N2S(=O)(=O)c1ccc(Br)cc1 20.6%
C[C@H](CO)N1C[C@H](C)[C@H](CN(C)S(=O)(=O)c2ccc(Cl)cc2)Oc2ccc(N(C)C)cc2CC1=O -4.37%
C[C@H](CO)N1C[C@H](C)[C@H](CN(C)CC2CC2)Oc2ccc(N(C)C)cc2CC1=O -3.7%
C[C@H](CO)N1C[C@H](C)[C@H](CN(C)S(C)(=O)=O)Oc2ccc(N(C)C)cc2CC1=O 10.5%
CC(C)NC(=O)N(C)C[C@@H]1Oc2ccc(N(C)C)cc2CC(=O)N([C@H](C)CO)C[C@@H]1C -7.22%
CCCOC(=O)c1[nH]c2c(c1C)C(=O)CC(c1cccs1)C2 (stereo not given) 27.8%
CC(C)N1C(=O)CC(Nc2ccc(N3CCOCC3)cc2)C1=O (stereo not given) 14.4%
Clc1ccc(CNc2nc(N3CCOCC3)nc(N3CCOCC3)n2)cc1 -7.36%
CCn1c(SCC(=O)Nc2ccc(N3CCOCC3)cc2)nnc1-c1ccc(OC)cc1 -11.1%
COc1ccccc1CNC(=O)C[C@@H]1CC[C@H]2[C@@H](COc3ccc(NC(=O)Nc4ccc(F)c(F)c4)cc3C(=O)N2C)O1 -26.3%
CCCNC(=O)C[C@@H]1CC[C@@H]2[C@H](COc3ccc(NC(=O)Nc4c(C)noc4C)cc3C(=O)N2C)O1 -2.46%
COc1ccccc1CNC(=O)C[C@H]1CC[C@H]2[C@H](COc3ccc(NC(=O)Nc4ccc(F)c(F)c4)cc3C(=O)N2C)O1 -21.2%
COCCNC(=O)C[C@@H]1CC[C@H]2[C@@H](COc3ccc(NC(C)=O)cc3C(=O)N2C)O1 9.45%
COc1ccccc1CNC(=O)C[C@@H]1CC[C@H]2[C@H](COc3ccc(NC(=O)Nc4ccc(F)c(F)c4)cc3C(=O)N2C)O1 -26.4%
COCC(=O)Nc1ccc2c(c1)C(=O)N(C)[C@H]1CC[C@@H](CC(=O)O)O[C@H]1CO2 -2.08%
CC(C)C(=O)Nc1ccc2c(c1)C(=O)N(C)[C@H]1CC[C@@H](CC(=O)NCC3CC3)O[C@@H]1CO2 1.56% [at 30 µM]
